PubChem BioAssay (NCI)
This is part of a sample that, as a whole, favours compounds with a hit. Of some 79,000 tested, about 15% had one in any assay. Cut-off read from the data, not from the text of the source: active = growth inhibition above about 70%; inactive = the rest.

Legend:
[1] = NCI Yeast Anticancer Drug Screen. Data for the rad50 strain (AID 155);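 note: 0% = growth of vehicle-only cultures of the same strain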; conditions: S. cerevisiae rad50 strain growth inhibition; at 50.0 µM; active compounds read high
How it was run: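 Readout: growth inhibition relative to vehicle-treated cultures. Compound exposure was carried out in a genetically defined yeast strain deficient in DNA damage repair.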

[2] = NCI Yeast Anticancer Drug Screen. Data for the mec2-1 strain (AID 157); conditions: S. cerevisiae mec2-1 strain, at 50.0 µM, active compounds read high
How it was run: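 Test agents were screened against the mec2-1 yeast strain, with defined DNA repair or cell cycle alteration. Growth was scored as inhibition against vehicle-only controls.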

[3] = NCI Yeast Anticancer Drug Screen. Data for the sgs1 mgt1 strain (AID 161);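 note: 0% = growth of cultures given vehicle only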; conditions: S. cerevisiae sgs1 mgt1 strain, at 50.0 µM, active compounds read high
How it was run: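 Read-out: growth inhibition vs vehicle controls. Cells: mutant yeast strain deficient in DNA damage repair.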

[4] = NCI Yeast Anticancer Drug Screen. Data for the cln2 rad14 strain (AID 165);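 note: 0% = growth equal to vehicle treated cultures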; conditions: S. cerevisiae cln2 rad14 strain, at 50.0 µM, active compounds read high
How it was run: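 Growth of compound-exposed yeast (cln2 rad14 genotype) measured and expressed as inhibition relative to vehicle.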

[5] = NCI Yeast Anticancer Drug Screen. Data for the bub3 strain (AID 167); conditions: S. cerevisiae bub3 mutant strain, at 50.0 µM, active compounds read high
How it was run: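 Readout: yeast growth inhibition, expressed relative to vehicle-only wells. The test organism is a mutant strain from a panel with lesions in DNA repair or checkpoint genes.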

[6] = NCI Yeast Anticancer Drug Screen. Data for the mlh1 rad18 strain (AID 175); conditions: S. cerevisiae mlh1 rad18 strain growth inhibition; at 50.0 µM; active compounds read high
How it was run: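 In this whole-cell yeast screen, a strain with altered DNA damage repair is challenged with compound, and its growth is measured against matched vehicle-treated controls.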

Measured: growth inhibition

CCN(CCNc1cc(OC)cc2cccnc12)CC(C)C
inactive: [1] 22.8% | [2] 9.65% | [3] 1.8% | [4] 13.8% | [5] 6.85% | [6] 17%

CCOc1ccc(NC(=O)C(=O)C(/C(=N/N)C(=O)OC)c2nc3ccc([N+](=O)[O-])cc3[nH]c2=O)cc1 (stereo not given)
inactive: [1] 6.9% | [2] -6% | [3] 3.5% | [4] 13.3% | [5] 7% | [6] 21.9%

O=C(Nn1cnc2ccccc2c1=O)c1ccc(NC(=S)Nc2ccccc2)cc1
inactive: [1] 63.5% | [2] -16.4% | [3] 52.7% | [4] -27.8% | [5] -1.45% | [6] 7.5%

CCOc1cc2c(cc1Cc1ccc3c(c1)OCO3)OCO2
inactive: [1] -8.15% | [2] -11.8% | [3] -5.6% | [4] -12.1% | [5] 4.35% | [6] 1.3%

Cc1cccc(C)c1NC(=O)CCC(=O)NC(N)=NC#N
inactive: [1] -33.1% | [2] -23.8% | [3] -25.7% | [4] 9.7% | [5] -23.8% | [6] -23.1%

Cc1sc2nc3n(c(=O)c2c1C)N=C(c1ccc([N+](=O)[O-])cc1)CS3
inactive: [1] 9.15% | [2] -14.9% | [3] -10.1% | [4] 24.1% | [5] 7.2% | [6] -8.1%

O=C1c2ccccc2C(=O)c2c(NCCNC(=O)C3CCCN3)ccc(NCCNC(=O)C3CCCN3)c21 (stereo not given)
inactive: [1] -1.25% | [2] -11.7% | [3] 21.8% | [4] 3.4% | [5] -3.7% | [6] -85.5%

N=C(N)SCc1cccc2ccc3cccc(CSC(=N)N)c3c12
inactive: [1] 4.05% | [2] 8.5% | [3] 17.4% | [4] -3.1% | [5] 2.6% | [6] 30.9%

CCCCCC(=O)OCC(CC)CC
inactive: [1] -8.05% | [2] -6.55% | [3] -13.3% | [4] -29.6% | [5] -1.05% | [6] 5.35%

C=C1C(=O)OC2/C=C(\C)CC(O)/C=C(/CO)CC(OC(=O)/C(C)=C/C)C12 (stereo not given)
inactive: [1] -4.5% | [2] -33.6% | [3] -6.55% | [4] -1.9% | [5] -1.65% | [6] -58.5%

c1ccc(COc2ccc(OCc3ccccc3)cc2)cc1
inactive: [1] -1.5% | [2] 3.8% | [3] 13.1% | [4] -31.6% | [5] -10.2% | [6] 3%

CCCCCCCCOc1ccc(C=Nc2ccc(C)cc2)cc1
inactive: [1] -2.05% | [2] 19.3% | [3] 0.45% | [4] -9.8% | [5] 16.9% | [6] 13%

Cc1cccc(CC(N)C(=O)O)c1 (stereo not given)
inactive: [1] -5.15% | [2] 5.1% | [3] -6.95% | [4] -3.3% | [5] 4% | [6] -9.8%

COc1cc(NC=O)c2c(c1)SCC(=O)N2
inactive: [1] -1.75% | [2] -52.5% | [3] -8.75% | [4] 6.7% | [5] 6.2% | [6] -6.6%

O=C(Nc1cccc(Cl)c1Cl)Oc1ccc(Cl)cc1C(=O)c1ccccc1
inactive: [1] -7.8% | [2] -1% | [3] -17.1% | [4] 4.5% | [5] -12.9% | [6] -27.4%

OC1(c2ccccc2)CCCN(Cc2ccccc2)C1 (stereo not given)
inactive: [1] 3.75% | [2] 7% | [3] 6.6% | [4] -17.4% | [5] 14.6% | [6] 15.8%

CC(NC(=O)NC(C)(C)C)c1ccccc1 (stereo not given)
inactive: [1] 3.05% | [2] -12.9% | [3] -5.05% | [4] -37% | [5] 5.2% | [6] 4.1%

Cc1ccc(NC(=O)Oc2ccc(Br)cc2Br)c(Cl)c1
inactive: [1] 21.1% | [2] 17.9% | [3] 16.7% | [4] -0.25% | [5] -6.3% | [6] 41.6%

CC[N+](C)(CC)c1cccc(OC(=O)Nc2ccc(OC)cc2)c1
inactive: [1] 6% | [2] 5.25% | [3] 3.35% | [4] -5.7% | [5] 1.05% | [6] 14.3%

CCCCN=C1NS(=O)(=O)c2ccccc21
inactive: [1] 15.5% | [2] -11.5% | [3] 13.2% | [4] -8.15% | [5] 0% | [6] -0.6%
